A selection: hits, their analogues and other compounds. The true share with any hit is near 12%.
BAZ2B block = blocks human BAZ2B; AlphaScreen BAZ2B-H3K14Ac peptide displacement; Potency, µM (doses to about 114 µM), most hits filed as inhibitors; hit rate 4.4% among 360,000; AID 504333; note: nearly all actives have a fitted effect of over 60% in size
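In this displacement format the biotinylated H3(5-23) peptide acetylated at Lys14 serves as ligand at 50 nM, with BAZ2B at 50 nM in PBS pH 7.4 containing 0.01% Tween-20. Donor and acceptor beads are 10 ug/mL final.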
HP1b chromo inh = blocks HP1-beta chromodomain binding to methylated histone tails | AlphaScreen HP1-beta / biotin-H3K9me3 peptide binding | AID 540317 | Potency, µM (highest dose often 114 µM), most hits filed as inhibitors | hit rate 0.56% among 390,000; note: nearly all actives have a fitted effect of over 70% in size
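Compound inhibition of the preformed complex between 50 nM HP1-beta and 50 nM biotinylated H3K9me3 peptide was read by AlphaScreen. Buffer was PBS pH 7.4 with 0.01% Tween-20. Incubations ran 30 min at room temperature, with 10 ug/mL donor/acceptor beads.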
G9a block = inhibitors of human histone lysine methyltransferase G9a | Q96KQ7 | G9a H3K9 monomethylation, AlphaScreen, 2 h | Potency, µM (series often up to 102 µM), usual class: inhibitors | hit rate 8.8% among 350,000 | AID 504332; note: nearly all actives have a fitted effect of over 75% in size
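Methyltransferase reactions run at room temperature for 2 h (20 nM enzyme, 500 nM biotin-H3K9 peptide, 20 uM SAM) after a 15 min compound preincubation; product detected by AlphaScreen beads and anti-H3K9me1 antibody.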
Sfp PPTase inh = blocks B. subtilis Sfp PPTase activity; Biochemical Sfp PPTase activity, qHTS; Potency, µM, most hits filed as inhibitors; hit rate 3.5% among 310,000; Q9F4F7;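 note: the enzyme is Sfp with the accession as filed and its product quenches rhodamine fluorescence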
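Fluorescence-quenching assay: 15 nM Sfp-PPTase preincubated 15 min at room temperature with compound, then 5 uM rhodamine-CoA and 12.5 uM BHQ-2-labelled YbbR peptide added. Fluorescence (ex 525/em 598 nm) read at start and after 30 min; difference gives rate.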
JMJD2A Tudor = blocks the human JMJD2A Tudor domain; O75164; hit rate 4.4% among 390,000; AID 504339; AlphaScreen JMJD2A-Tudor / H3K4me3 peptide binding; Potency, µM (series often up to 114 µM), most hits filed as inhibitors; note: nearly all actives have a fitted effect of over 50% in size
Large screens that a line does not name were inactive. Calls come from the whole dose curve; as a rule, active = well fitted curve in the direction sought with a large enough effect; inconclusive = small, poorly fitted or top-dose-only effect, or another doubt; inactive = no such curve, though single readings can be large; an effect the other way counts as inactive or inconclusive.

CCCC1(C(=O)OCC)NC(c2ccc(N(C)C)cc2)C2C(=O)N(c3ccc(F)cc3)C(=O)C21 (stereo not drawn)	G9a block 2.51µM
COc1ccc(-c2nnc(SCC(=O)N3CCCCC3)o2)cc1	none
O=C(Nc1ccc(S(=O)(=O)N2CCOCC2)cc1)c1ccc([N+](=O)[O-])cc1Cl	none
CCOC(=O)c1sc(NC(=O)Nc2ccccc2Cl)cc1C	Sfp PPTase inh inconclusive
CCCCCSc1nc2sc3c(c2c(=O)n1-c1ccccc1)CCN(C(C)=O)C3	G9a block inconclusive (no result: Sfp PPTase inh)
COc1ccc(Oc2ncc3nc(C)c(=O)n(C4CC4)c3n2)cc1	none (no result: BAZ2B block, HP1b chromo inh, JMJD2A Tudor)
CN(C)c1ccc(NC(=O)C(=O)C2C(=O)Nc3ccccc32)cc1 (stereo not drawn)	G9a block 56µM
Cn1c(CCNC(=O)c2ccc(Cl)cc2)n[nH]c1=S	JMJD2A Tudor 10µM
CN(C)CCCNC(=O)C(=O)NCC(c1cccs1)S(=O)(=O)c1ccc(F)cc1 (stereo not drawn)	none (no result: Sfp PPTase inh)
COc1ccc(-n2nc(C(=O)NCC(=O)N3CCC(C(N)=O)CC3)c3ccccc3c2=O)cc1	none
O=[N+]([O-])c1ccccc1NCc1c(O)ccc2ccccc12	BAZ2B block 35.5µM, HP1b chromo inh inconclusive, G9a block inconclusive, Sfp PPTase inh inconclusive, JMJD2A Tudor 44.7µM
O=C1[C@@H]2C(c3cccnc3)=NO[C@@H]2C(=O)N1c1ccc2ccccc2c1	HP1b chromo inh inconclusive, Sfp PPTase inh 50.1µM, JMJD2A Tudor 79.4µM (no result: G9a block)
COc1ccc2cc(CNc3ccc(OC)c(OC)c3)c(=O)n(CC(=O)Nc3ccc(C)cc3)c2c1	G9a block 2.8µM (no result: Sfp PPTase inh)
O=C(NNc1ccccc1[N+](=O)[O-])Nc1cccc(Cl)c1	BAZ2B block 89.1µM, JMJD2A Tudor inconclusive
Cc1ccc(O)c(Nc2nc(-c3ccccc3)nc3ccccc23)c1	none
OCCC1CN(Cc2cnc(-c3ccc(Cl)cc3)nc2)CCN1C1CCCC1 (stereo not drawn)	none
Cc1ccc(S(=O)(=O)c2nnn3c2nc(NC(C)C)c2cc(Cl)ccc23)cc1C	none (no result: Sfp PPTase inh)
CCN(CC)CCN(C(=O)c1ccc2c(c1)OCCO2)c1nc2cc3c(cc2s1)OCO3	JMJD2A Tudor inconclusive
CCOC(=O)c1c(N)sc(C(N)=O)c1C	HP1b chromo inh inconclusive, G9a block inconclusive, Sfp PPTase inh inconclusive
CCOC(=O)c1ccc(OS(=O)(=O)c2ccccc2)c(OC)c1	JMJD2A Tudor 89µM
Cc1c(C(=O)N2CCN(S(=O)(=O)c3cccs3)CC2)oc2ccc(F)cc12	none (no result: BAZ2B block, G9a block, Sfp PPTase inh)
N#Cc1nc(Nc2cc(F)cc(F)c2)c2ncn(C3CCCC3)c2n1	none (no result: BAZ2B block, HP1b chromo inh, G9a block, Sfp PPTase inh)
CCc1nn(CC(=O)NC(C)CC)c(=O)c2cc3occc3n12 (stereo not drawn)	none (no result: Sfp PPTase inh)
Cn1cccc1C(=O)NCC1COc2ccccc2O1 (stereo not drawn)	G9a block 50µM (no result: Sfp PPTase inh)
CCN1CCN(c2c(C(=O)c3ccc(OC)cc3)cnc3ccccc23)CC1	G9a block 50µM
Cc1ccc(OCC(=O)Nc2ccc(N3CCN(S(C)(=O)=O)CC3)cc2)c(C)c1	none
O=C(N/N=C/c1ccccn1)C1CC1	BAZ2B block inconclusive, G9a block 3.55µM, Sfp PPTase inh 79.4µM, JMJD2A Tudor 1.26µM
O=C(CN1C(=O)C2CCCCC2C1=O)Nc1nc2ccc(F)cc2s1 (stereo not drawn)	none (no result: Sfp PPTase inh)
CCn1cc(C(=O)NCCc2ccc(C)cc2)c(=O)c2cc(S(=O)(=O)N3CCc4ccccc4C3)ccc21	none (no result: BAZ2B block, Sfp PPTase inh)
CC(C)CNC(=O)COC(=O)c1c2c(nc3ccccc13)/C(=C\c1cccs1)CC2	none (no result: BAZ2B block, G9a block, Sfp PPTase inh)
COc1cc(C(=O)Nc2c(C(=O)O)[nH]c3ccc(C)cc23)cc(OC)c1OC	G9a block inconclusive

Source: PubChem (National Center for Advancing Translational Sciences (NCATS))
